Several values for one entry are separate records, joined by “and”; a condition that tells them apart may be missing. Equal values may be shown once. Results filed as inconclusive are left out. Entries that show only a call come without a potency. Some compounds were tested as several samples or in several runs, with calls that do not always agree. Activity calls are given as the source filed them. Unless noted, the call rests on the fitted dose curve; in most records, active means well fitted curve in the direction sought with a large enough effect in the repeat runs; inconclusive means weak or mixed curves; inactive means no such curve, though single readings can be large; an effect the other way counts as inactive or inconclusive.
How the values were obtained:
[1] = qHTS assay to identify small molecule agonists of the estrogen receptor alpha (ER-alpha) signaling pathway in the presence of an antagonist - cell viability counter screen (AID 1259386);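 further: cells exposed to compounds for 22 h at 37 °C before the viability read; nearly all actives have a fitted effect of over 30% in size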; further: potency means the concentration at half of the fitted maximal effect
In short: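 Using estrogen-depleted VM7Luc4E2 cells, the 15-concentration compound series was applied together with 10.0nM ICI-182,780 and incubated 22hr at 37C/5% CO2. Cell viability was then scored by CellTiter-Fluor.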

[2] = biological target: Progesterone receptor (Homo sapiens) (UniProt P06401); assay: qHTS assay to identify small molecule agonists of the progesterone receptor (PR) signaling pathway (AID 1346784; calls by dose curve; further: nearly all actives have a fitted effect of over 30% in size)
In short: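 Agonist qHTS: compounds pinned onto 3,000 PR-UAS-bla HEK 293T cells per well in charcoal-stripped serum medium, 16hr at 37C, then beta-lactamase activity measured by LiveBLAzer FRET fluorescence after 2 hours at room temperature.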

[3] = biological target: Progesterone receptor (Homo sapiens) (UniProt P06401); assay: qHTS assay to identify small molecule antagonists of the progesterone receptor (PR) signaling pathway (AID 1346795; active means well fitted inhibition curve with a large enough effect in the signal ratio in the repeat runs, not every such curve was filed as active; the % refers to the signal ratio; further: potency means the concentration at half of the fitted maximal effect)
In short: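 Antagonist mode with agonist R5020 at 1 nM final and 16 hr incubation at 37C. Reporter was beta-lactamase driven by UAS in HEK293T (PR-UAS-bla), 2% charcoal-stripped serum; signal from LiveBLAzer FRET substrate, 2 hr at room temperature.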

[4] = qHTS assay to identify small molecule antagonists of the progesterone receptor (PR) signaling pathway - cell viability counter screen (AID 1346798); further: nearly all actives have a fitted effect of over 50% in size; further: potency means the concentration at half of the fitted maximal effect
In short: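 Cytotoxicity read as CellTiter-Glo luminescence (30 min, room temperature) in the same wells as the beta-lactamase readout. HEK293T PR-UAS-bla cells in charcoal-stripped 2% FBS received compound and R5020, then 16 h at 37C, 5% CO2.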

[5] = qHTS assay to identify small molecule agonists of the progesterone receptor (PR) signaling pathway - cell viability counter screen (AID 1346799; calls by dose curve; further: nearly all actives have a fitted effect of over 45% in size; further: potency means the concentration at half of the fitted maximal effect)
In short: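 Cytotoxicity measured by CellTiter-Glo luminescence (30 min, RT) in the same wells as the PR beta-lactamase agonist read. Those HEK293T cells had 16 h compound treatment at 37 C in 2% charcoal-stripped FBS medium.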

[6] = qHTS assay to identify small molecule antagonists of the TGF-beta/Smad signaling pathway - cell viability counter screen (AID 1346824); further: nearly all actives have a fitted effect of over 50% in size
In short: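 SBE-bla HEK 293T cells were plated overnight at 37 C, then given compounds in DMSO plus TGF-beta1 (added as 0.25 ng/mL solution) for 5 hr. After the bla read, CellTiter-Glo was added to the same wells and luminescence read after 30 min at room temperature.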

[7] = qHTS assay to identify small molecule agonists of the TGF-beta/Smad signaling pathway - cell viability counter screen (AID 1346829); further: nearly all actives have a fitted effect of over 45% in size; further: potency means the concentration at half of the fitted maximal effect
In short: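 HEK 293T SBE-bla line, 5 hr compound exposure at 37 C, multiplexed CellTiter-Glo viability read by luminescence.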

[8] = qHTS assay to identify small molecule agonists of the TGF-beta/Smad signaling pathway (AID 1346859; active means well fitted activation curve with a large enough effect in the signal ratio in the repeat runs, not every such curve was filed as active; the % refers to the signal ratio; further: potency means the concentration at half of the fitted maximal effect; on activation: series mostly up to about 77 µM)
In short: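 Fluorescence (ex 405 nm; em 460 and 530 nm) was read 2 h after LiveBLAzer FRET substrate at RT. The preceding compound treatment of overnight-plated SBE-bla HEK293T cells lasted 5 h at 37 C.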

[9] = biological target: Thyrotropin-releasing hormone receptor (Homo sapiens) (UniProt P34981); assay: qHTS assay to identify small molecule antagonists of the thyrotropin-releasing hormone receptor (TRHR) signaling pathway (AID 1346877; active means well fitted inhibition curve with a large enough effect in the repeat runs, not every such curve was filed as active; further: series mostly up to about 51 µM)
In short: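 Calcium signal in dye-loaded TRHR/HEK293 cells; compounds added 5 min before TRH (1 nM final); fluorescence monitored 3 min at 1 s steps.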

[10] = biological target: Thyrotropin-releasing hormone receptor (Homo sapiens) (UniProt P34981); assay: qHTS assay to identify small molecule agonists of the thyrotropin-releasing hormone receptor (TRHR) signaling pathway (AID 1346891; calls by dose curve; further: series mostly up to about 58 µM)
In short: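 Agonist-mode intracellular calcium readout: kinetic fluorescence over 3 min at 1 s intervals after compound addition to TRHR-HEK293 cells (18 h seeded, 2 h dye-loaded at 37 C). Fifteen concentrations, triplicates.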

Chain of Thyrotropin-releasing hormone receptor (Homo sapiens) (P34981 whole entry, looked up): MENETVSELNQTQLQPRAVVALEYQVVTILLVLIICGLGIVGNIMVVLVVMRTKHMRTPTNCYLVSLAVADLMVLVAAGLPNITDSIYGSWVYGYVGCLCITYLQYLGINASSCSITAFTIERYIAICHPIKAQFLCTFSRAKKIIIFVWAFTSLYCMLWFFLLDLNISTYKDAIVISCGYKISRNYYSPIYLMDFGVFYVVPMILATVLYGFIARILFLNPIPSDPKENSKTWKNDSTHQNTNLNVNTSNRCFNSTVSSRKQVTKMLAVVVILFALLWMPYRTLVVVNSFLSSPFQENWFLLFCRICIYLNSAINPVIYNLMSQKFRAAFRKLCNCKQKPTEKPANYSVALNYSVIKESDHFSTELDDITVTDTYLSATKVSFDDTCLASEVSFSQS
Chain of Progesterone receptor (Homo sapiens) (P06401 whole entry, looked up): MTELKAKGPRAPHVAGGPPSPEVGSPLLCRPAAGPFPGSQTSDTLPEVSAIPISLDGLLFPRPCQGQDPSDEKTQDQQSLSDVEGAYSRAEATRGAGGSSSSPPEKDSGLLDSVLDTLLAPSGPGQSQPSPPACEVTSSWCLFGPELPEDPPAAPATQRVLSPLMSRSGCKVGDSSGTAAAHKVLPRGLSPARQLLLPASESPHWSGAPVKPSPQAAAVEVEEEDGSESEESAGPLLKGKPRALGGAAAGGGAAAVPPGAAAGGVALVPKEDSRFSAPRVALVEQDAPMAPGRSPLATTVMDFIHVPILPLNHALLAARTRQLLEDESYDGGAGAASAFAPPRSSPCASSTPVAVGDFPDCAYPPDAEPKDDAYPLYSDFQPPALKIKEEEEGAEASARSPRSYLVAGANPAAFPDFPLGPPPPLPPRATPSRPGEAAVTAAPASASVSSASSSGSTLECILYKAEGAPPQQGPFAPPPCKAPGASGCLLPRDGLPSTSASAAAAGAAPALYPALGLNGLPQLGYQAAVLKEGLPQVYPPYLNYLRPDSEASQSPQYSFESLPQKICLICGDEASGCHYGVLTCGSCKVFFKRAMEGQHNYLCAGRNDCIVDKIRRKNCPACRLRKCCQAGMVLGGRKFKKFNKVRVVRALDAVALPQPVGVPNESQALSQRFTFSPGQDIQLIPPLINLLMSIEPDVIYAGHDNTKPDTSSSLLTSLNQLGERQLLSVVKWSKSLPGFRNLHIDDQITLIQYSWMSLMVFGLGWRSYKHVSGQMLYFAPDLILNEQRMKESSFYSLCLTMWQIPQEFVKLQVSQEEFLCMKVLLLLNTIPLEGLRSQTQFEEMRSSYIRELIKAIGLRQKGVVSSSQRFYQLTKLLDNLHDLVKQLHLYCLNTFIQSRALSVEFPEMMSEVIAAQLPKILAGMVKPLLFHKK

Compound | Potency [1] | Potency [2] | Potency [3] | Potency [4] | Potency [5] | Potency [6] | Potency [7] | Potency [8] | Potency [9] | outcome [10]
O=NN(c1ccccc1)c1ccccc1 | inactive | inactive | inactive | inactive | inactive | inactive | inactive | inactive | inactive | inactive
CC(O)CN(CC(C)O)CC(C)O (centres undefined) | inactive | inactive | inactive | inactive | inactive | inactive | inactive | inactive | inactive | inactive
COP(=S)(OC)Oc1ccc(S(=O)(=O)N(C)C)cc1 | inactive | inactive | inactive | inactive | inactive | inactive | inactive | inactive |  | 
CCOC(=O)c1ccccc1N | inactive | inactive | inactive | inactive | inactive | inactive | inactive | inactive |  | inactive
CCC1(c2ccc(N)cc2)CCC(=O)NC1=O (centres undefined) | inactive | inactive | inactive | inactive | inactive | inactive | inactive | inactive |  | inactive
CC[n+]1c(-c2ccccc2)c2cc(N)ccc2c2ccc(N)cc21 | 48.3 µM (active) and 26.6 µM (active) | inactive | 38.4 µM (active) | 5.31 µM (active) | 3.76 µM (active) | inactive | inactive | inactive | inactive | inactive
ClC(Cl)(Cl)c1ccccc1 | inactive | inactive | inactive | inactive | inactive | inactive | inactive | inactive |  | 
Cc1ccc([N+](=O)[O-])cc1 | inactive | inactive | inactive | inactive | inactive | inactive | inactive | inactive | inactive | inactive
CC1(C)C(C(=O)OC(C#N)c2cccc(Oc3ccccc3)c2)C1(C)C (centres undefined) | inactive | inactive | 24.5 µM (active) | inactive |  | inactive | inactive | inactive |  | inactive
CCCCOCCOC(C)=O | inactive | inactive | inactive | inactive | inactive | inactive | inactive | inactive |  | inactive
O=NN1CCOCC1 | inactive | inactive | inactive | inactive | inactive | inactive | inactive | inactive | inactive | inactive
NC(=O)CN1CCCC1=O | inactive | inactive | inactive | inactive | inactive | inactive | inactive | inactive |  | inactive
C=CC(Cl)CCl (centres undefined) | inactive | inactive | inactive | inactive | inactive | inactive | inactive | inactive |  | inactive
[Cl-].[Cl-].[Cl-].[Fe+3] | inactive | inactive | inactive | inactive | inactive | inactive | inactive | inactive |  | 
CCOP(=O)(O)OCC (tested in a mixture with another compound) | inactive and 60.6 µM (active) | inactive | inactive and 60.6 µM (active) | inactive | inactive |  | inactive and 54.5 µM (active) | inactive |  | 
CS(=O)(=O)NC(=O)c1cc(Oc2ccc(C(F)(F)F)cc2Cl)ccc1[N+](=O)[O-] | inactive | inactive | inactive | inactive | inactive | inactive | inactive | inactive |  | 
CCOS(=O)(=O)OCC | inactive | inactive | inactive | inactive | inactive | inactive | inactive | inactive | inactive | inactive
Clc1cccc(Cl)c1 | inactive | inactive | inactive | inactive | inactive | inactive | inactive | inactive |  | inactive
CCCCOCC1CO1 (centres undefined) | inactive | inactive | inactive | inactive | inactive | inactive | inactive | inactive |  | inactive
N#CC(c1ccccc1)c1ccccc1 | inactive | inactive | inactive | inactive | inactive | inactive | inactive | inactive | inactive | inactive
Oc1ccc(Cl)cc1Cl | inactive | inactive | inactive | inactive | inactive | inactive | inactive | 48.6 µM (active) and inactive | inactive | inactive
C[N+](C)(C)CC(=O)O | inactive | inactive | inactive | inactive | inactive | inactive | inactive | inactive |  | 
CCCCOC(=O)COC(=O)c1ccccc1C(=O)OCCCC | inactive | inactive | inactive | inactive | inactive | inactive | inactive | inactive |  | 
c1ccc(C2CO2)cc1 (centres undefined) | inactive | inactive | inactive | inactive | inactive | inactive | inactive | inactive |  | inactive
CN(C)c1nc(=O)n(C2CCCCC2)c(=O)n1C | inactive | inactive | inactive | inactive | inactive | inactive | inactive | inactive | inactive | inactive

Compound | Potency [1] | Potency [2] | Potency [3] | Potency [4] | Potency [5] | Potency [6] | Potency [7] | Potency [8] | Potency [9] | outcome [10]
CCNCC | inactive | inactive | inactive | inactive | inactive | inactive | inactive | inactive | inactive | inactive
CCCCCCCCCCCCCl | inactive | inactive | inactive | inactive | inactive | inactive | inactive | inactive |  | inactive
ClC(Cl)(Cl)Br | inactive | inactive | inactive | inactive | inactive | inactive | inactive | inactive |  | inactive
CCCCSP(=O)(SCCCC)SCCCC | inactive | inactive | 23.8 µM (active) and 24.3 µM (active) | inactive | inactive | inactive | inactive | inactive |  | inactive
CC(C)(O)C#N | inactive | inactive | inactive | inactive | inactive | inactive | inactive | inactive | inactive | inactive
C=CC(=O)OCC(CC)(COC(=O)C=C)COC(=O)C=C | 70.4 µM (active) and 43.3 µM (active) | inactive | 25 µM (active) and 17.2 µM (active) | 56 µM (active) and 43.3 µM (active) | 70.4 µM (active) and 24.3 µM (active) | inactive | inactive | inactive | inactive | inactive
Cc1cc(Cl)ccc1N=CN(C)C | inactive | inactive | inactive | inactive | inactive | inactive | inactive | inactive | inactive | inactive
C[N+](C)(C)C | inactive | inactive | inactive | inactive | inactive | inactive | inactive | inactive |  | inactive
Oc1ccc(Cl)cc1Cc1ccccc1 | inactive | inactive | 7.7 µM (active) and 10.6 µM (active) | inactive |  | inactive | inactive | inactive | inactive | inactive
COC(=O)Nc1nc2ccccc2[nH]1 | inactive | inactive | inactive | inactive | inactive | inactive | inactive | inactive |  | inactive
CC(C)(C#N)N=NC(C)(C)C#N | inactive | inactive | inactive | inactive | inactive | inactive | inactive | inactive |  | inactive
C[N+](C)(C)CC(=O)[O-] | inactive | inactive | inactive | inactive | inactive | inactive | inactive | inactive |  | 
C[C@]12CC[C@H]3[C@@H](CCC4=CC(=O)CC[C@@H]43)[C@@H]1CC[C@@H]2O | inactive |  | inactive |  |  | inactive | inactive | inactive | inactive | inactive
O=C1Nc2ccc(Cl)cc2C(c2ccccc2)=NC1O (centres undefined) | inactive | inactive | inactive |  | inactive | inactive | inactive | inactive |  | 
OCCOCCO |  | inactive | inactive | inactive | inactive | inactive | inactive | inactive |  | 
NN=C(N)N | inactive | inactive | inactive |  | inactive | inactive | inactive | inactive |  | 
C=C(C)C#N |  | inactive | inactive | inactive | inactive | inactive | inactive | inactive | inactive | inactive
O=P(OCCCl)(OCCCl)OCCCl | inactive | inactive | inactive |  | inactive | inactive | inactive | inactive |  | inactive
Cc1cccc(N=Nc2ccc(N(C)C)cc2)c1 | 24.8 µM (active) and 24.3 µM (active) | inactive |  | inactive | inactive | inactive | inactive | inactive | inactive | inactive
COP(=O)(NC(C)=O)SC (centres undefined) | inactive | inactive | inactive |  | inactive | inactive | inactive | inactive | inactive | inactive
CSc1nc(NC(C)C)nc(NC(C)C)n1 | inactive | inactive |  | inactive | inactive | inactive | inactive | inactive | inactive | inactive
CC(C)(O)C(=O)Nc1ccc([N+](=O)[O-])c(C(F)(F)F)c1 | inactive | inactive |  | inactive |  | inactive | inactive | inactive |  | 
Nc1ccc([N+](=O)[O-])cc1N | 48.5 µM (active) and 38.6 µM (active) | inactive |  |  | inactive | inactive | inactive | inactive | inactive | inactive
CCOP(=O)(OCC)OCC | inactive | inactive | inactive |  | inactive | inactive | inactive | inactive |  | inactive
CC1=C(C(=O)Nc2ccccc2)SCCO1 | inactive | inactive |  | inactive | inactive | inactive | inactive | inactive | inactive | inactive
